Measurements published in PubChem BioAssay (NCATS).
Values joined by “and” are separate entries in the source; they are usually repeats but may differ in a detail not shown here. Equal values may be shown once. Results filed as inconclusive are left out. A call without a number means that no potency is given here. Active and inactive are the calls of the source. Unless noted, calls come from the whole dose curve.

What was measured:
[1] = qHTS for Inhibitors of the Functional Ribonucleoprotein Complex (vRNP) of Lassa (LASV) Arenavirus: LASV Primary Screen - GLuc reporter signal (AID 1347082; calls by dose curve; tested in HEK293 reporter line; note: series mostly up to about 57 µM; nearly all actives have a fitted effect of over 60% in size)
[2] = molecular target: Nucleoprotein (Lymphocytic choriomeningitis virus (strain Armstrong)) (UniProt P09992); experiment: qHTS for Inhibitors of the Functional Ribonucleoprotein Complex (vRNP) of Lymphocytic Choriomeningitis Arenaviruses (LCMV): LCMV Primary Screen - GLuc reporter signal (AID 1347086); note: nearly all actives have a fitted effect of over 70% in size; note: potency is the fitted concentration of half-maximal effect
[3] = qHTS for Inhibitors of the Functional Ribonucleoprotein Complex (vRNP) of Lymphocytic Choriomeningitis Arenaviruses (LCMV): Viability assay - alamar blue signal for LCMV Primary Screen (AID 1347085; calls by dose curve; tested in HEK293 reporter line; note: nearly all actives have a fitted effect of over 80% in size; note: potency is the fitted concentration of half-maximal effect)
[4] = qHTS for Inhibitors of the Functional Ribonucleoprotein Complex (vRNP) of Lassa (LASV) Arenavirus: Viability assay - alamar blue signal for LASV Primary Screen (AID 1347083; calls by dose curve; tested in HEK293 reporter line; note: nearly all actives have a fitted effect of over 80% in size; note: potency is the fitted concentration of half-maximal effect)

Sequence of Nucleoprotein (Lymphocytic choriomeningitis virus (strain Armstrong)) (P09992 whole entry, looked up): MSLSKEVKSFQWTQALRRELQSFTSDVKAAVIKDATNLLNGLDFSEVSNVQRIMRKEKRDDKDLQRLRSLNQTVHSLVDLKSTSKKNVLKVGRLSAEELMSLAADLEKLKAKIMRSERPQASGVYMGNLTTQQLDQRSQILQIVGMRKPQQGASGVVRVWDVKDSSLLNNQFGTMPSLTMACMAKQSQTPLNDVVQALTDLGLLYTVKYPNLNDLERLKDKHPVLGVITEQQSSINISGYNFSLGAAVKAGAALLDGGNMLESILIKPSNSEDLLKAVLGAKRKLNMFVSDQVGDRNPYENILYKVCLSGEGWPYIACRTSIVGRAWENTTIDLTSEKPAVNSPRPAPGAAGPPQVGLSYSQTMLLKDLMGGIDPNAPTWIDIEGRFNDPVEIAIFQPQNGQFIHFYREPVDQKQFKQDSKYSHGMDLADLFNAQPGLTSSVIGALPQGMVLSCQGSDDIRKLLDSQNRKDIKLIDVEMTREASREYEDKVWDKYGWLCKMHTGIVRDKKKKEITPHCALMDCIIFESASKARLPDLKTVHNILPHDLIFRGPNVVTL

| Compound | Potency [1] | Potency [2] | Potency [3] | Potency [4] |
| --- | --- | --- | --- | --- |
| CNS(=O)(=O)CCc1ccc2[nH]cc(C3CCN(C)CC3)c2c1 | inactive | inactive |  |  |
| CC(S)C(=O)NCC(=O)O (centres undefined) | inactive | inactive | inactive |  |
| Cc1ccc(S(=O)(=O)NC(=O)NN2CC3CCCC3C2)cc1 (centres undefined) |  | inactive | inactive |  |
| CC1=C(/C=C/C(C)=C/C=C/C(C)=C/C(=O)Nc2ccc(O)cc2)C(C)(C)CCC1 |  | 8.91 µM (active) |  |  |
| CCC(=O)C(CC(C)N(C)C)(c1ccccc1)c1ccccc1 (centres undefined) | inactive | inactive | inactive |  |
| CO[C@@]12[C@H](COC(N)=O)C3=C(C(=O)C(C)=C(N)C3=O)N1C[C@@H]1N[C@@H]12 | inactive | inactive |  |  |
| O=C(C1CCCCC1)N1CC(=O)N2CCc3ccccc3C2C1 (centres undefined) | inactive | inactive | inactive |  |
| COc1cc(Nc2c(C#N)cnc3cc(OCCCN4CCN(C)CC4)c(OC)cc23)c(Cl)cc1Cl |  | inactive |  | 1.09 µM (active) |
| NC1[C@H]2CN(c3nc4c(cc3F)c(=O)c(C(=O)O)cn4-c3ccc(F)cc3F)C[C@@H]12 (some centres undefined) | inactive | inactive |  |  |
| O=C1c2c(O)ccc(O)c2C(=O)c2c(NCCNCCO)ccc(NCCNCCO)c21 |  | 4.32 µM (active) | 1.37 µM (active) and 1.26 µM (active) | 685 nM (active) and 891 nM (active) and 1.78 µM (active) |
| Cc1nc(Nc2ncc(C(=O)Nc3c(C)cccc3Cl)s2)cc(N2CCN(CCO)CC2)n1 |  | inactive | inactive |  |
| CN1CCC[C@@H]1CCO[C@](C)(c1ccccc1)c1ccc(Cl)cc1 | inactive |  | inactive |  |
| CS(=O)(=O)CCNCc1ccc(-c2ccc3ncnc(Nc4ccc(OCc5cccc(F)c5)c(Cl)c4)c3c2)o1 |  | 0.769 µM (active) | 137 nM (active) | 0.432 µM (active) |
| Nc1ccn([C@@H]2O[C@H](CO)[C@@H](O)C2(F)F)c(=O)n1 | inactive | inactive |  |  |
| Nc1nc2c(ncn2COC(CO)CO)c(=O)[nH]1 | inactive | inactive |  |  |
| O=C1c2cccc3c2[C@H](CCC3)CN1[C@@H]1CN2CCC1CC2 | inactive | inactive | inactive |  |
| CN(Cc1cnc2nc(N)nc(N)c2n1)c1ccc(C(=O)N[C@@H](CCC(=O)O)C(=O)O)cc1 | inactive | inactive | inactive |  |
| O=C1Cc2cc(CCN3CCN(c4nsc5ccccc45)CC3)c(Cl)cc2N1 |  | inactive | inactive | inactive |
| CCc1nn(CCCN2CCN(c3cccc(Cl)c3)CC2)c(=O)n1CCOc1ccccc1 |  |  | inactive |  |
| CS(=O)c1ccc(-c2nc(-c3ccc(F)cc3)c(-c3ccncc3)[nH]2)cc1 (centres undefined) | inactive | inactive | inactive |  |
| CC1(CN2CCC(n3c(=O)[nH]c4ccccc43)CC2)OCc2ccccc2-n2cccc21 (centres undefined) | inactive | inactive | inactive |  |
| COC(=O)C1=C(C)NC(C)=C(C(=O)OCC(C)C)C1c1ccccc1[N+](=O)[O-] (centres undefined) | inactive | inactive | inactive |  |
| CCc1c2c(nc3ccc(OC(=O)N4CCC(N5CCCCC5)CC4)cc13)-c1cc3c(c(=O)n1C2)COC(=O)[C@]3(O)CC |  | 27.3 µM (active) |  | 4.32 µM (active) |
| Cc1cc2c(C(C)C)c(O)c(O)c(C=O)c2c(O)c1-c1c(C)cc2c(C(C)C)c(O)c(O)c(C=O)c2c1O |  |  | inactive | 30.6 µM (active) |
| Nc1nc(N)c2nc(-c3ccccc3)c(N)nc2n1 | inactive | inactive |  |  |
